Our source for the growth values is PubChem BioAssay (NCI).

About 83,000 compounds went through this panel and 20% of them were active in at least one assay; those are over-represented in the sample as a whole.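 Cell lines were cultured in 96-well plates, exposed to a single compound concentration, and assessed for percent growth 48 hours later.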 Unmarked numbers belong to inactive results. Active and inactive are the calls of the source. The calls were made as follows: active = growth percent below 10; inactive = the rest.

Among the test systems are T-47D breast; BT-549 breast; MDA-MB-435 melanoma; SW-620 colon; MCF7 breast; HCT-116 colon; HCC-2998 colon; KM12 colon.
What all share (experiment): NCI-60 one-dose screen, 48 h (100 = growth as untreated, 0 = no growth, -100 = all killed)
Holding throughout (conditions): 10 µM unless noted

Take `CN1C(=O)N(C)C2NC(N/N=C/c3ccccc3)=NC21` (stereo not drawn): the growth with T-47D breast is 90.6%; in the test with BT-549 breast, 100%; with MDA-MB-435 melanoma, 99.6%; with SW-620 colon it was 102%; in the test on MCF7 breast, 98.2%; in the test with HCT-116 colon it was 95.6%. Further, the growth was 103% in the test with HCC-2998 colon and 108% with KM12 colon.
Take `Cc1c(C2=CCCCC2)c2ccccn2c1C(=O)c1cccc(S(=O)(=O)N2CCOCC2)c1`: the growth in the test on T-47D breast was 79.3%; with BT-549 breast, 54.8%; in the test with MDA-MB-435 melanoma it was 62.5%; in the test on SW-620 colon, 98.2%; in the test on MCF7 breast it was 93.4%; with HCT-116 colon, 43%. Also, the results for the growth in the test on HCC-2998 colon and with KM12 colon were 82.2% and 72.3%, respectively.
Regarding `Cc1cc(Nc2cccc(C(F)(F)F)c2)n2c(nc3ccccc32)c1C#N`, the growth is 8.68% (active) in the test on T-47D breast; 19.4% in the test with BT-549 breast; 45.5% with MDA-MB-435 melanoma; 23.8% in the test with SW-620 colon; 36.3% in the test with MCF7 breast; 39.6% in the test on HCT-116 colon. Moreover, the growth is 46.3% in the test with HCC-2998 colon and 20.9% in the test with KM12 colon.
Regarding `C=C(C)[C@@H]1CC[C@]2(C(=O)O)CC[C@]3(C)[C@H](CC[C@@H]4[C@@]5(C)C[C@@H](CC#Cc6ccc(Br)cc6)C(=O)C(C)(C)[C@@H]5CC[C@]43C)[C@@H]12`, the growth is 48.3% in the test on T-47D breast; 69.8% with BT-549 breast; 42.4% in the test on MDA-MB-435 melanoma; 42.1% with SW-620 colon; 49% with MCF7 breast; 39.4% with HCT-116 colon. For the same compound, the figures for the growth in the test on HCC-2998 colon and in the test on KM12 colon were 61.4% and 40.3%, respectively.
Consider `COc1ccc(-c2nc(N/N=C/c3cccc(Br)c3)nc(N3CCOCC3)c2C#N)cc1`, for which the growth with T-47D breast was 77%; in the test with BT-549 breast, 100%; in the test with MDA-MB-435 melanoma, 87.9%; with SW-620 colon, 14%; in the test on MCF7 breast, 59.3%; with HCT-116 colon, 32.9%. The results for the growth in the test on HCC-2998 colon and with KM12 colon were 75.4% and 44.2%, respectively.
On to `O=C(Nc1ccc2cc3ccc(NC(=O)N4CCCCCC4)cc3nc2c1)N1CCCCCC1`, for which the growth is -30% (active) in the test on T-47D breast; -66.6% (active) in the test with BT-549 breast; -82.4% (active) with MDA-MB-435 melanoma; -56.3% (active) in the test with SW-620 colon; -45.9% (active) with MCF7 breast; -53.1% (active) with HCT-116 colon. Also, the growth in the test with HCC-2998 colon is -63.7% (active); in the test with KM12 colon it was -65.9% (active).
On to `O=C(Nc1sc2c(c1C(=O)O)CCCC2)c1cccc(C(F)(F)F)c1`, for which the growth is 73.4% with T-47D breast; 93.1% in the test with BT-549 breast; 86.2% in the test on MDA-MB-435 melanoma; 90.6% in the test on SW-620 colon; 63.5% in the test with MCF7 breast; 80.2% in the test with HCT-116 colon. The growth with HCC-2998 colon was 101%; in the test with KM12 colon, 89.9%.
Turning to `O=C1Nc2cc(-c3ccncc3)ccc2/C1=C/c1ccc[nH]1`, the growth is -20.9% (active) with T-47D breast; 24.4% with BT-549 breast; 100% in the test with MDA-MB-435 melanoma; 105% with SW-620 colon; 21% with MCF7 breast; 57.2% in the test with HCT-116 colon. The figures for the growth with HCC-2998 colon and with KM12 colon were 72.2% and 33.1%, respectively.
Regarding `O=C1Nc2c(ccc(Cl)c2Cl)/C1=C/c1ccc([N+](=O)[O-])cc1`, the growth in the test with T-47D breast was 85.3%; in the test on BT-549 breast, 87.4%; in the test on MDA-MB-435 melanoma, 93%; in the test with SW-620 colon it was 100%; with MCF7 breast, 90.4%; in the test with HCT-116 colon, 76.9%. Besides, the results for the growth with HCC-2998 colon and in the test with KM12 colon were 108% and 110%, respectively.
As to `COc1ccc(CC(C)=C(c2ccc(OCCN(C)C)cc2)c2ccc(OCCN(C)C)cc2)cc1`, the growth is 84.5% with T-47D breast; 78.3% in the test with BT-549 breast; 61.9% with MDA-MB-435 melanoma; 48.1% in the test on SW-620 colon; 69.7% in the test on MCF7 breast; 22% with HCT-116 colon. Moreover, the growth was 89% in the test with HCC-2998 colon and 75.5% with KM12 colon.
In the case of `N#Cc1c(NC(=O)c2cccc(Br)c2)sc2c1CCCC2`, the growth in the test with T-47D breast was 77.9%; with BT-549 breast it was 96.7%; in the test on MDA-MB-435 melanoma, 10.8%; in the test on SW-620 colon, 50.5%; with MCF7 breast, 51.8%; in the test on HCT-116 colon it was 74.9%. In addition, the growth was 94.7% in the test with HCC-2998 colon and 69.5% with KM12 colon.
For the compound `CCN(CC)CCCC(C)Nc1c2c(nc3ccc(OC)cc13)CCCC2` (stereo not drawn), the growth with T-47D breast is 113%; in the test on BT-549 breast, 101%; in the test on MDA-MB-435 melanoma, 103%; in the test on SW-620 colon, 103%; with MCF7 breast, 91.4%; with HCT-116 colon it was 73.6%. For the same compound, the growth with HCC-2998 colon was 103%; with KM12 colon, 106%.
Turning to `COc1ccc(C(O)c2cc3c(N)c(C(=O)Nc4cccc(Br)c4C)sc3nc2C)cc1` (stereo not drawn), the growth was 51.8% in the test with T-47D breast; 42.3% with BT-549 breast; 8.91% (active) in the test with MDA-MB-435 melanoma; 25.9% in the test on SW-620 colon; 22.1% in the test with MCF7 breast; 13.2% in the test with HCT-116 colon. Moreover, the growth with HCC-2998 colon is 16.2%; in the test with KM12 colon, 11.1%.
Take `COc1cc(C(=O)/C=C/c2c(C)n([O-])c3ccc(Cl)cc3[n+]2=O)cc(OC)c1OC`: the growth in the test with T-47D breast is 29.8%; in the test with BT-549 breast it was 64.7%; in the test with MDA-MB-435 melanoma, 49.4%; with SW-620 colon, 24.2%; in the test on MCF7 breast it was 30.4%; in the test with HCT-116 colon, 15.4%. The growth was 100% with HCC-2998 colon and 73.1% in the test with KM12 colon.
As for `COc1c(Cl)cc(Cl)c2ccc(C=C3C(=O)N(C)C(=O)N(C)C3=O)nc12`, the growth is 100% in the test on T-47D breast; 90.4% in the test on BT-549 breast; 102% with MDA-MB-435 melanoma; 105% with SW-620 colon; 94.9% in the test on MCF7 breast; -46.6% (active) with HCT-116 colon. Further, the growth with HCC-2998 colon and in the test with KM12 colon was 101% throughout.
As for `CCSc1ccc2c(c1)N(CCCN1CCN(C)CC1)c1ccccc1S2`, the growth was 47% with T-47D breast; 73.2% in the test with BT-549 breast; -15.1% (active) in the test on MDA-MB-435 melanoma; 45.5% in the test with SW-620 colon; 20.5% in the test on MCF7 breast; 21.9% in the test on HCT-116 colon. In addition, the growth in the test on HCC-2998 colon was 13.4%; in the test on KM12 colon, 4.74% (active).
